Our source for the outcome and AC50 values is PubChem BioAssay (EPA / NIEHS).

Structures are written as SMILES. Inconclusive results are not listed. Active and inactive are the calls of the source. The calls were made as follows, unless noted: active = hit-call score of the fitted dose curve at least 0.9, where 1 is the maximum; inactive = score below 0.9.

Assay [1] can be described thus: ACEA_ER_80hr: ACEA Biosciences xCELLigence Real-Time Cell Analysis on Estrogen Receptor Agonism for Proliferation (AID 2282667; active = hit-call score of the fitted dose curve at least 0.9, where 1 is the maximum). Particulars: T47D proliferation, impedance (xCELLigence), 80 h. The essentials: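 Real-time impedance growth kinetics of human T-47D breast cells read 80 h after dosing, gain-of-signal fitted relative to DMSO. Compounds: 1:4 serial series, top final concentration 100 uM, n = 2.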

Assay [2] in a line: APR_HepG2_CellCycleArrest_24hr: Apredica 24-hour HepG2 Assay for Cell Cycle Arrest (AID 2282905).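 Also: cell cycle arrest scored as ratio of 2N to 4N nuclear DNA content.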 Particulars: imaging, actives raise or lower the signal. The essentials: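 Readout: Hoechst 33342 nuclear DNA content by high-content fluorescent imaging, six images/well, 20x. Human HepG2 liver cells, 24 hr compound exposure, 0.39–200 uM, final DMSO 0.5% v/v. Gain or loss fitted relative to DMSO baseline.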

Assay [3] in a line: APR_HepG2_NuclearSize_24hr: Apredica 24-hour HepG2 Assay for Nuclear Size (AID 2282907). Particulars: high-content imaging, actives raise or lower the signal. The method, boiled down:
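Read-out: nuclear diameter from Hoechst 33342 (2 ug/mL) imaging of fixed HepG2 cells, 20x, six fields/well. Compounds ran at 0.39–200 uM for 24 hr, 0.5% DMSO final. Gain or loss was fitted bidirectionally relative to the DMSO baseline.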

Assay [4] can be described thus: APR_HepG2_CellLoss_24hr: Apredica 24-hour HepG2 Assay for Cell Loss (AID 2282908).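 As to AC50: fit in both directions so a hit may be cell loss or gain.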 To be noted: high-content imaging. The essentials:
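Read-out: Hoechst 33342-stained nuclei counted by automated fluorescence imaging after formaldehyde fixation and Triton permeabilization. Ten concentrations, 0.39 to 200 uM, duplicate wells, 0.5% DMSO final. Gain or loss of signal fitted relative to DMSO baseline.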

Assay [5] in a line: APR_HepG2_MitoMembPot_24hr: Apredica 24-hour HepG2 Assay for Mitochondrial Membrane Potential (AID 2282911). Particulars: imaging, actives raise or lower the signal. The method, boiled down: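 Mitochondrial membrane potential imaged via MitoTracker Red CMXRos (250 nM, 30 min pre-fixation) in fixed HepG2 cells with Hoechst nuclear identification. Ten concentrations 0.39–200 uM, 24 h treatment, 0.5% DMSO; CCCP as positive control.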

A short description of assay [6]: APR_HepG2_MitoMass_24hr: Apredica 24-hour HepG2 Assay for Mitochondrial Mass (AID 2282912). Particulars: high-content imaging, actives raise or lower the signal. The essentials: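 HepG2, 24 hr dosing, 10 concentrations 0.39–200 uM in duplicate, DMSO 0.5% final. MitoTracker Red CMXRos 250 nM, 30 min pre-fix; 3.7% formaldehyde fix. Imaging-based fluorescence intensity; gain/loss fit vs DMSO baseline.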

The nature of assay [7]: APR_HepG2_CellLoss_72hr: Apredica 72-hour HepG2 Assay for Cell Loss (AID 2282915). Particulars: high-content imaging. The method, boiled down: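 Cell number comes from Hoechst 33342-labelled nuclei, imaged at 20x after 3.7% formaldehyde fixation. Dosing was 0.39–200 uM, ten concentrations in duplicate, 0.5% DMSO final, for 72 h. Bidirectional fit relative to DMSO baseline.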

Assay [8] can be described thus: APR_HepG2_P-H2AX_72hr: Apredica 72-hour HepG2 Assay for H2AX Phosphorylation (AID 2282916).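 Also: phospho-histone H2A.x immunostain intensity per cell marking DNA damage.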 Particulars: imaging, actives raise or lower the signal. The essentials:
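Readout: phospho-H2A.x immunofluorescence (FITC secondary) plus Hoechst nuclear stain, high-content imaging at 20x, six fields/well. HepG2, 72 hr compound exposure, 0.39–200 uM, final DMSO 0.5% v/v. Gain or loss fitted relative to DMSO baseline.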

Assay [9] is described as follows: APR_HepG2_MitoticArrest_72hr: Apredica 72-hour HepG2 Assay for Mitotic Arrest (AID 2282918). Particulars: high-content imaging, actives raise or lower the signal. The essentials:
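High-content imaging of fixed human HepG2 cells after 72 h compound exposure (0.39–200 uM, duplicates, 0.5% DMSO); mitotic arrest scored from phospho-histone H3 and nuclear Hoechst staining relative to DMSO.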

A short description of assay [10]: APR_HepG2_P-H2AX_24hr: Apredica 24-hour HepG2 Assay for H2AX Phosphorylation (AID 2282920). Particulars: high-content imaging, actives raise or lower the signal. The essentials:
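High-content imaging of phospho-histone H2A.x immunofluorescence, nuclei counterstained with Hoechst 33342, in fixed HepG2 cells. Compounds ran 0.39–200 uM in duplicate for 24 h, final DMSO 0.5%. Signal change fitted both directions against DMSO.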

A short description of assay [11]: APR_HepG2_StressKinase_72hr: Apredica 72-hour HepG2 Assay for Stress Kinase (AID 2282921). To be noted: HepG2 stress kinase (phospho-c-Jun) imaging, actives raise or lower the signal. The essentials: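 Phospho-c-Jun immunofluorescence measured by high-content imaging at 20x, six fields per well; bidirectional curve fitting against DMSO as baseline. Dosing: 0.39–200 uM, 72 h, 0.5% DMSO final.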

A short description of assay [12]: APR_HepG2_StressKinase_24hr: Apredica 24-hour HepG2 Assay for Stress Kinase (AID 2282922). Particulars: HepG2 stress kinase (phospho-c-Jun) imaging, actives raise or lower the signal. The essentials:
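High-content imaging of phospho-c-Jun immunofluorescence in fixed, permeabilized HepG2 cells after 24 h dosing. Ten concentrations, 0.39 to 200 uM, run in duplicate at 0.5% v/v DMSO; gain or loss of signal versus DMSO.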

Assay [13] can be described thus: APR_HepG2_NuclearSize_72hr: Apredica 72-hour HepG2 Assay for Nuclear Size (AID 2282925). To be noted: high-content imaging, actives raise or lower the signal. The essentials: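 Nuclear size was read by high-content imaging of Hoechst 33342 stain after formaldehyde fixation. Compounds ran 72 h on HepG2 at 0.39 to 200 uM, with final DMSO 0.5% v/v. Curves fitted both directions relative to DMSO control.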

The nature of assay [14]: APR_HepG2_p53Act_24hr: Apredica 24-hour HepG2 Assay for p53 Activation (AID 2282913).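 Also: p53 protein immunofluorescence averaged per cell in HepG2 with Hoechst nuclei.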 To be noted: high-content imaging, actives raise or lower the signal. The essentials: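 Fluorescence imaging of formaldehyde-fixed HepG2 cells labelled for p53 and with Hoechst, 24 h after dosing (0.39–200 uM, duplicate wells, 0.5% v/v DMSO). Signal fitted in both directions relative to DMSO.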

Assay [15] is described as follows: APR_HepG2_p53Act_72hr: Apredica 72-hour HepG2 Assay for p53 Activation (AID 2282923).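 Also: average cellular p53 protein immunofluorescence intensity in HepG2 cells.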 Particulars: high-content imaging, actives raise or lower the signal. The method, boiled down: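 Readout: p53 immunofluorescence quantified by automated high-content imaging at 20x, six fields per well, nuclei located via Hoechst. Dosing ran 72 hr over ten concentrations from 0.39 to 200 uM; bidirectional curve fitting against DMSO baseline.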

For `CCCCc1ccccc1`, the compound was classed as inactive in assay [1], in [2], in assay [3], in [4], in assay [5] and in assay [6]. The call in assay [7], in [8], in [9], in [10], in assay [11] and in [12] was inactive. For the same compound, the compound was called inactive in assay [13].
In the case of `Cc1ccc(O)cc1C`, the compound was called inactive in [1], in assay [4], in [5], in assay [6], in assay [14] and in assay [7]. The compound was classed as inactive in [8], in [9], in assay [10], in assay [11], in assay [12] and in assay [15].
As to `CSC(C)(C)C=NO`, the result in assay [1], in assay [2], in assay [3], in assay [4], in [5] and in assay [6] was inactive. Also, the result in assay [7], in assay [8], in assay [9], in assay [10], in assay [11] and in assay [12] was inactive. In addition, in [13], the compound was classed as inactive.
For `O=[N+]([O-])c1ccccc1`, the compound was classed as inactive in assay [1], in assay [2], in assay [3], in assay [4], in [5] and in assay [6]. For the same compound, the outcome in assay [14], in assay [7], in assay [8], in assay [9], in [10] and in assay [11] was inactive. Further, the compound was classed as inactive in assay [12], in assay [15] and in [13].
For `CC(Cl)(Cl)C(=O)O`, the compound was classed as inactive in assay [1], in assay [2], in assay [3], in assay [4], in assay [5] and in assay [6]. For the same compound, the call in assay [7], in assay [8], in assay [9], in assay [10], in [11] and in assay [12] was inactive. Further, the compound was classed as inactive in [13].
Usually AC50 stands for the concentration at which the activity in the assay is half-maximal. On to `CCCCCCCc1ccc(O)cc1`, for which the half-maximal activity concentration (AC50) in [1] was 0.402 µM (active). Besides, the compound was called inactive in assay [2], in [3], in assay [4], in [5], in [6] and in assay [7]. Also, the call in assay [8], in [9], in assay [10], in assay [11], in assay [12] and in assay [13] was inactive.
For the compound `Nc1cc2c3c(c1)C(c1ccccc1)=N[C@@H](NC(=O)c1cccnc1)C(=O)N3CC2`, the outcome in assay [1], in [2], in assay [3], in assay [4], in assay [5] and in [6] was inactive. The compound was classed as inactive in [7], in assay [8], in assay [9], in [10], in assay [11] and in assay [12]. In addition, the outcome in assay [13] was inactive.
`CCCCN(CCCC)N=O`: the result in assay [1], in [2], in [3], in [4], in assay [5] and in [6] was inactive. Further, the compound was classed as inactive in assay [14], in [7], in assay [8], in assay [9], in assay [10] and in assay [11]. In addition, the compound was classed as inactive in assay [12], in [15] and in assay [13].
In the case of `[N-]=[N+]=[N-]`, the call in assay [1], in [2], in assay [3], in assay [4], in assay [5] and in assay [6] was inactive. Further, the result in assay [14], in assay [7], in assay [8], in assay [9], in assay [10] and in assay [11] was inactive. The outcome in [12], in assay [15] and in [13] was inactive.
Regarding `CCC(C)(C)c1ccc(O)cc1`, the AC50 is 2.14 µM (active) in [1]; 109 µM (active) in assay [4]; 100 µM (active) in [5]; 109 µM (active) in assay [14]; 108 µM (active) in assay [7]; 121 µM (active) in [9]. Further, the AC50 in assay [15] was 105 µM (active). The compound was called inactive in [2], in assay [3], in assay [6], in assay [8], in [10] and in [11]. Besides, the call in assay [12] and in assay [13] was inactive.
In the case of `CCN(CC)c1ccccc1`, the compound was called inactive in assay [1], in [2], in [3], in [4], in assay [5] and in assay [6]. For the same compound, the outcome in [14], in assay [7], in assay [8], in assay [9], in assay [10] and in assay [11] was inactive. The outcome in assay [12], in [15] and in assay [13] was inactive.
As for `ClC1=C(Cl)C2(Cl)C3C(Cl)C(Cl)CC3C1(Cl)C2(Cl)Cl` (configuration not stated), the call in assay [1], in assay [3], in assay [5] and in assay [13] was inactive. Further, the concentration at half-maximal activity (AC50) in assay [2] was 27.8 µM (active); in [4], 69.4 µM (active); in assay [6], 48.9 µM (active); in [14] it was 82.6 µM (active); in assay [7], 60.9 µM (active); in assay [8], 108 µM (active). Moreover, the AC50 in assay [9] was 53.5 µM (active); in [10] it was 72.8 µM (active); in [11], 109 µM (active); in [12], 96.7 µM (active); in assay [15], 98.4 µM (active).
